Measurements published in the supplement of paper PMC10849652.
The full data set covers some 8,800 targets. This sample favours those with a hit. About 0.5% of all pairs of compound and target were hits. A number with no mark means an inactive call.

Legend:
Experiment in all cases: log2 fold change, soluble protein after heating vs DMSO (PISA); higher = thermal stabilisation; K562 lysate, 10 uM; active = over 0.2 and 3.5 SD of the protein, either way, in both replicates (recomputed)
ibrutinib = compound: C=CC(=O)N1CCC[C@@H](n2nc(-c3ccc(Oc4ccccc4)cc3)c3c(N)ncnc32)C1 [ibrutinib]
Outline: (§1)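 Soluble protein was defined as the supernatant remaining after 21,000xg for 90 min, following pooling of heated aliquots and adjustment to 0.5% NP-40 at 4°C. Before that, crude K562 extract at 1 mg/mL protein in PBS pH 7.4 with 1 mM MgCl2 was treated with 10 μM compound for 30 min and heated for 3 min across 48°C-58°C. Quantification used TMTpro 16plex LC-MS/MS with channel sums equalised, and values are log-two fold changes in thermal stability relative to solvent controls from duplicates.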

[1] = compound: CC(=O)c1cnc2ccc(-c3cc(Cl)c(O)c(Cl)c3)nc2c1N[C@H]1CC[C@H](CN(C)C)CC1
Outline: as §1

ralimetinib = compound: CC(C)(C)Cn1c(N)nc2ccc(-c3[nH]c(C(C)(C)C)nc3-c3ccc(F)cc3)nc21 [ralimetinib]
Outline: as §1

[2] = compound: CC(C)(O)CC(=O)NCCn1ccc2ncnc(Nc3ccc(Oc4cccc(C(F)(F)F)c4)c(Cl)c3)c21
Outline: as §1

[3] = compound: CC(C)C1=C2N=C(C=C(N2N=C1)NCC3=CC=CC=C3)NCCCCCCN
Outline: as §1

[4] = compound: CC1=C(C(CC(=O)N1)C2=CC=C(C=C2)C(F)(F)F)C(=O)NC3=C(C=C4C(=C3)C=NN4)F
Outline: as §1

[5] = compound: CC1=C(C2=C(C=C1)C(=O)C3=CC=CC=C3N2CCCN)C
Outline: as §1

[6] = compound: CC1=C(C=C(C=C1)NC(=O)C2=CC(=CC=C2)C(C)(C)C#N)NC3=CC4=C(C=C3)N=CN(C4=O)C
Outline: as §1

[7] = compound: CC1=C(C=C(C=C1)NC(=O)C2=CC(=CC=C2)N(C)C)NC(=O)C3=CC=C(C=C3)O
Outline: as §1

[8] = compound: CC1=CC=C(C=C1)SC2=C3C=C(SC3=CN=C2)C(=O)N
Outline: as §1

Chain of UniProt P35573 (P35573 whole entry, looked up): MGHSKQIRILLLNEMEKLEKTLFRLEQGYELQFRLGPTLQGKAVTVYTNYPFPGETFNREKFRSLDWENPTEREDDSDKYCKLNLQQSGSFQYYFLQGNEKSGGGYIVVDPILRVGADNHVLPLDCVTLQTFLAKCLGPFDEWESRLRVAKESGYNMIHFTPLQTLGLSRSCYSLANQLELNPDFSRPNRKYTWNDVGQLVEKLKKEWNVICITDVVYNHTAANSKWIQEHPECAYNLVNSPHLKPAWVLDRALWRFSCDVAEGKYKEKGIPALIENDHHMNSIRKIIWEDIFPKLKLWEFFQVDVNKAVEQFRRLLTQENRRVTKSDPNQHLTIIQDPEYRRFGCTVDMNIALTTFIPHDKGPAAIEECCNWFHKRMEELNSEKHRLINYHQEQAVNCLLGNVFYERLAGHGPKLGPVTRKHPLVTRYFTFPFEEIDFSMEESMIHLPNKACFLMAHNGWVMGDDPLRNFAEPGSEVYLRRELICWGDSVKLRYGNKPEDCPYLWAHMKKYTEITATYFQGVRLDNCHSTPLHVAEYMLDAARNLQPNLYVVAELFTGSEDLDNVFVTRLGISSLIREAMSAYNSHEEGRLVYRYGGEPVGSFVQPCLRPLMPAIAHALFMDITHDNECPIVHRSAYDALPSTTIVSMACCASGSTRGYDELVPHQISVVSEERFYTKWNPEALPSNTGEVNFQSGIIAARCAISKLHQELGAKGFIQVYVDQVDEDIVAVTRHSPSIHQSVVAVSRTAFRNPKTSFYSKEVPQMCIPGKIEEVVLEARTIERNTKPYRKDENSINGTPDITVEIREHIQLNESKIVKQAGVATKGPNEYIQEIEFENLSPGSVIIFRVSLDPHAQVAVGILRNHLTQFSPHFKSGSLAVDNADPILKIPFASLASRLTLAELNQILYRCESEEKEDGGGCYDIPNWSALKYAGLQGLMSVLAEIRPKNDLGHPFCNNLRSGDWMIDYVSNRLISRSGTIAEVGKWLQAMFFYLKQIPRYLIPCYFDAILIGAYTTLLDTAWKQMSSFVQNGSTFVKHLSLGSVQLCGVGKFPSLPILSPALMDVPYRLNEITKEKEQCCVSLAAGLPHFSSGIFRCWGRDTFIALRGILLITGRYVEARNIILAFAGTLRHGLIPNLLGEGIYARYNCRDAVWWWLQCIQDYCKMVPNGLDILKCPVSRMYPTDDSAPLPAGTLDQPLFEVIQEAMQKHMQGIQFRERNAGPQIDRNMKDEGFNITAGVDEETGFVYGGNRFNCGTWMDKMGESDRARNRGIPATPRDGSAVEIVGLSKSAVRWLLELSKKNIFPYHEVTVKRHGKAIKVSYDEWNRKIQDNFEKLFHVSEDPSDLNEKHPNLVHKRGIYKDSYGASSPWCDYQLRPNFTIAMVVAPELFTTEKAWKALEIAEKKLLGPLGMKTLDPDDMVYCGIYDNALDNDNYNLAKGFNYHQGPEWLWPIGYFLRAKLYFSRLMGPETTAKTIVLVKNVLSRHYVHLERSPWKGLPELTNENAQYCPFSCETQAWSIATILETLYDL
Chain of UniProt P30837 (P30837 whole entry, looked up): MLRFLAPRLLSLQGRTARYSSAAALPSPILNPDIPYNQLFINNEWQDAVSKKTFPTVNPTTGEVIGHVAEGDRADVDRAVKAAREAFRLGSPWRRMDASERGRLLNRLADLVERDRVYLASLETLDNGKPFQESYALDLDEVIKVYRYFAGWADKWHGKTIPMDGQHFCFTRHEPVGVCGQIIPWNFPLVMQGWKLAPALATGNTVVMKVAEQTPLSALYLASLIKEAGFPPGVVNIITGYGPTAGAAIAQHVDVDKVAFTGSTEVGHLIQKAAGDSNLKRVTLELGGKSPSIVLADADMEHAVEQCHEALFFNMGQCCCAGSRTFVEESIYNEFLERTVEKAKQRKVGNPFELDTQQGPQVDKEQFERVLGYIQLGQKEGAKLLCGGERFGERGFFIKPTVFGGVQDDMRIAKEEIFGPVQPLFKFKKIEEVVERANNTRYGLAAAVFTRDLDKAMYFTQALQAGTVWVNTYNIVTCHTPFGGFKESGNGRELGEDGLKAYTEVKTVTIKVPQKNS
Chain of UniProt Q9BRQ8 (Q9BRQ8 whole entry, looked up): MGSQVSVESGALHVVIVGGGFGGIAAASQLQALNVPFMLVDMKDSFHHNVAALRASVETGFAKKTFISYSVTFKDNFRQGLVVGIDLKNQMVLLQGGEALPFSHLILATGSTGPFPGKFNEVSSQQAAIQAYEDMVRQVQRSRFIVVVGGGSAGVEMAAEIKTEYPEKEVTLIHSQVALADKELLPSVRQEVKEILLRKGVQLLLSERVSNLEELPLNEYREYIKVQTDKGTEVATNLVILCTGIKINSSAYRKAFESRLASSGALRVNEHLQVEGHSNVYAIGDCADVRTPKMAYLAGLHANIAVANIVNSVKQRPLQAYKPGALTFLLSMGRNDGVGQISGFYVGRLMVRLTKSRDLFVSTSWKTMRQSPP
Chain of UniProt Q9H1I8 (Q9H1I8 whole entry, looked up): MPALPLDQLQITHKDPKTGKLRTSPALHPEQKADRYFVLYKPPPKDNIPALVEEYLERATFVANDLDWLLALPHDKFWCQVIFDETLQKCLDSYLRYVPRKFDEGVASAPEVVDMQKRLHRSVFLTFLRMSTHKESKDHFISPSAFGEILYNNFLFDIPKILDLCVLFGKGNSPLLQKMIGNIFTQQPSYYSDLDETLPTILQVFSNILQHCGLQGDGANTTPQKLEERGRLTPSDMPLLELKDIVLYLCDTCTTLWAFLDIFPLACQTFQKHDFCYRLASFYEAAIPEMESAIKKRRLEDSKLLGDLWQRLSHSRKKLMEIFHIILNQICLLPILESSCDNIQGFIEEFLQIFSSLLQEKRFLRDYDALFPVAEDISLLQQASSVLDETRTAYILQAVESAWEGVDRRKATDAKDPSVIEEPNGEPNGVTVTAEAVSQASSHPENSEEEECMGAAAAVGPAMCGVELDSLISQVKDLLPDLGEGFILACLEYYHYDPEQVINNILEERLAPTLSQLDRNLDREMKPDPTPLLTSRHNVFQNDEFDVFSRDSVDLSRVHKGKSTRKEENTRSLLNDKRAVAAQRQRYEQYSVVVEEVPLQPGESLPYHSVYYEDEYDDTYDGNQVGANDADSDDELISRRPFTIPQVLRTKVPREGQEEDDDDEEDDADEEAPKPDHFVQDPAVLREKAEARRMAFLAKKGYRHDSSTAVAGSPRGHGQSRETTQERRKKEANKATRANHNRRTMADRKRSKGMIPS
Chain of UniProt P11310 (P11310 whole entry, looked up): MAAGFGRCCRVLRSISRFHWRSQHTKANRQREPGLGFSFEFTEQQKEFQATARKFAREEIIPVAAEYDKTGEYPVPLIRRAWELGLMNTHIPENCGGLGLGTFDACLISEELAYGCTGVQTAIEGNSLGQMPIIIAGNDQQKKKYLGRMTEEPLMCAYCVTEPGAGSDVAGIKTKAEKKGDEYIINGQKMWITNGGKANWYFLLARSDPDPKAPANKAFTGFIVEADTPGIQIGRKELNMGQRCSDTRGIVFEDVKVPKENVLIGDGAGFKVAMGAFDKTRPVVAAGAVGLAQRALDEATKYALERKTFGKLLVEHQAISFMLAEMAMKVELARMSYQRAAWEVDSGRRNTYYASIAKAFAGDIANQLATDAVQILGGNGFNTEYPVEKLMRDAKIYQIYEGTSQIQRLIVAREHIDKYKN
Chain of UniProt P07311 (P07311 whole entry, looked up): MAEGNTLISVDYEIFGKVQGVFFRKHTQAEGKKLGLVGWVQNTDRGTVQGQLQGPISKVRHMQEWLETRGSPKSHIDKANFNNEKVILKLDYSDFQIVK
Chain of UniProt O60488 (O60488 whole entry, looked up): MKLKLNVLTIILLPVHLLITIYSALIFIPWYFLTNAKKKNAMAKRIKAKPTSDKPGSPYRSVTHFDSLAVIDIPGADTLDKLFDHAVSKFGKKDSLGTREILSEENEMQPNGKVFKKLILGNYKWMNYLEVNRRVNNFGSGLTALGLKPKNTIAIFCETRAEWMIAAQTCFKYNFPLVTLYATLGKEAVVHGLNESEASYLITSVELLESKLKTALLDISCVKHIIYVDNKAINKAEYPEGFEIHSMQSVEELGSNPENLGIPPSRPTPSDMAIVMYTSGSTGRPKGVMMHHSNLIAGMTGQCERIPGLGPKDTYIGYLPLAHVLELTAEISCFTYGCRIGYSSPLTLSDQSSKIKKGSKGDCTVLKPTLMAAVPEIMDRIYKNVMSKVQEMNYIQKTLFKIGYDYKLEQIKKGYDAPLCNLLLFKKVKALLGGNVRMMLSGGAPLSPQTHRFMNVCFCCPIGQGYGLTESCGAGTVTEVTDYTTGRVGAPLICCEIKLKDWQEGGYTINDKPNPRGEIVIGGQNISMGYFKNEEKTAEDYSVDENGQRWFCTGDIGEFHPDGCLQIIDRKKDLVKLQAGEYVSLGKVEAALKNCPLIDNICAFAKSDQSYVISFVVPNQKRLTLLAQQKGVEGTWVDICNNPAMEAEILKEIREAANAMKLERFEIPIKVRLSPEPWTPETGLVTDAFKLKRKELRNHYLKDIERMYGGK
Chain of UniProt Q99943 (Q99943 whole entry, looked up): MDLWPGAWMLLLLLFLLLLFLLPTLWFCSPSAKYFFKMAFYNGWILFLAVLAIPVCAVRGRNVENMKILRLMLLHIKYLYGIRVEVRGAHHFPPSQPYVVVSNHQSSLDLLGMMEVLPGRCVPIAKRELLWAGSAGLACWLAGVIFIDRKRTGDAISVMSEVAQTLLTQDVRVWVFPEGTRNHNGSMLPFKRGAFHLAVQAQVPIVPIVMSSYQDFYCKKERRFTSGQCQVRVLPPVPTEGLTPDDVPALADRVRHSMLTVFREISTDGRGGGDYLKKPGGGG
Chain of UniProt Q96BM9 (Q96BM9 whole entry, looked up): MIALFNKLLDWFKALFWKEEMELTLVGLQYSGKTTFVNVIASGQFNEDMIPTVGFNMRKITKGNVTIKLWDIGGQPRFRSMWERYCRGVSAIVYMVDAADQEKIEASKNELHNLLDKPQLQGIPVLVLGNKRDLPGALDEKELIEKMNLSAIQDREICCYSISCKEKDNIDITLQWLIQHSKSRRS

| Target | log2 fold change (ibrutinib) | log2 fold change [1] | log2 fold change (ralimetinib) | log2 fold change [2] | log2 fold change [3] | log2 fold change [4] | log2 fold change [5] | log2 fold change [6] | log2 fold change [7] | log2 fold change [8] |
| --- | --- | --- | --- | --- | --- | --- | --- | --- | --- | --- |
| ARFGAP1 (UniProt Q8N6T3) | -0.118 | 0.06 | -0.018 | -0.203 | 0.019 | 0.408 | 0.136 | -0.062 | 0.061 | -0.045 |
| ARHGAP21 (UniProt Q5T5U3) | 0.016 | 0.047 | 0.017 | -0.047 | 0.022 | 0.077 | -0.053 | 0.062 | 0.052 | -0.015 |
| ADAMTS5 (UniProt Q9UNA0) | 0.032 | -0.057 | -0.016 | -0.186 | -0.011 | 0.008 | -0.067 | 0.093 | -0.031 | -0.076 |
| AIP (UniProt O00170) | 0.019 | -0.004 | -0.022 | -0.003 | -0.012 | -0.011 | -0.017 | 0.011 | 0 | -0.023 |
| ACYP1 (UniProt P07311) | 0.056 | 0.027 | 0 | -0.024 | -0.011 | -0.021 | 0.015 | -0.013 | -0.024 | 0.021 |
| ASCC2 (UniProt Q9H1I8) | -0.328 (active) | 0.029 | 0.057 | -0.041 | 0.012 | 0.004 | 0.02 | 0.01 | 0.064 | -0.01 |
| ARL8A (UniProt Q96BM9) | -0.141 | 0.119 | -0.101 | -0.102 | 0.11 | 0.135 | -0.049 | -0.143 | -0.022 | 0 |
| ANKRD52 (UniProt Q8NB46) | 0.01 | -0.089 | -0.002 | -0.025 | 0.022 | 0.007 | -0.058 | 0.011 | 0.047 | -0.363 (active) |
| ALDH18A1 (UniProt P54886) | 0.006 | 0.007 | 0.021 | -0.015 | -0.001 | -0.02 | 0.001 | 0.022 | 0.016 | -0.018 |
| ALDH1B1 (UniProt P30837) | 0.008 | 0.086 | 0.019 | 0.02 | 0.056 | -0.024 | -0.005 | -0.018 | -0.014 | -0.018 |
| APOB (UniProt P04114) | -0.025 | -0.016 | -0.052 | -0.195 | 0.011 | -0.02 | -0.089 | 0.063 | -0.005 | -0.036 |
| ANAPC7 (UniProt Q9UJX3) | -0.007 | 0.002 | 0.015 | -0.009 | 0.001 | 0.01 | 0.002 | 0.022 | 0.023 | 0.01 |
| ACADM isoform 2 (UniProt P11310) | 0.151 | 0.026 | -0.015 | -0.047 | 0.396 (active) | -0.041 | -0.004 | -0.055 | -0.019 | 0.046 |
| ARHGEF1 (UniProt M0QZR4) | -0.009 | -0.001 | 0.009 | -0.008 | 0.019 | -0.015 | 0.007 | 0.002 | 0.015 | 0.005 |
| ABHD17A isoform 2 (UniProt Q96GS6) | -0.03 | 0.011 | 0.039 | -0.035 | 0.032 | -0.042 | -0.065 | -0.023 | -0.097 | -0.098 |
| ALDH5A1 isoform 2 (UniProt P51649) | 0.041 | 0.018 | -0.015 | 0.001 | -0.019 | -0.01 | 0.001 | 0.021 | -0.022 | 0.011 |
| AK1 (UniProt P00568) | -0.001 | 0.006 | 0.006 | -0.021 | -0.029 | -0.008 | 0.043 | -0.024 | -0.002 | 0.009 |
| AKAP11 (UniProt Q9UKA4) | 0.032 | -0.111 | 0.058 | -0.068 | 0.054 | 0.065 | -0.015 | -0.002 | 0.003 | 0.085 |
| ACAA1 (UniProt P09110) | 0.046 | -0.012 | -0.054 | -0.003 | 0 | -0.02 | -0.016 | 0.044 | 0.001 | -0.007 |
| ACSL1 (UniProt P33121) | 0.009 | 0.008 | -0.004 | -0.075 | 0.01 | 0.024 | 0.004 | -0.01 | 0.026 | -0.004 |
| AK2 (UniProt P54819) | 0.054 | -0.022 | -0.013 | 0.027 | 0.018 | -0.018 | 0.003 | -0.018 | -0.031 | -0.024 |
| AGL (UniProt P35573) | -0.007 | 0.01 | 0.048 | 0.018 | -0.006 | -0.004 | 0.021 | -0.017 | 0 | 0.027 |
| AGPAT1 (UniProt Q99943) | -0.121 | -0.05 | 0.027 | -0.051 | -0.026 | 0.06 | 0.012 | 0.02 | 0.043 | 0.042 |
| AIFM2 (UniProt Q9BRQ8) | -0.016 | -0.075 | 0.028 | 0.643 (active) | 0.275 | -0.033 | -0.161 | -0.04 | -0.051 | 0.024 |
| ABHD16A (UniProt O95870) | -0.01 | 0.004 | 0.029 | 0.018 | 0.027 | -0.022 | 0.03 | -0.031 | -0.077 | -0.011 |
| ACSL4 (UniProt O60488) | 0.035 | -0.012 | 0.051 | -0.022 | -0.015 | 0.027 | -0.079 | -0.044 | 0.052 | 0.021 |
| ARL1 (UniProt P40616) | -0.029 | -0.005 | 0.027 | -0.001 | -0.017 | 0.098 | -0.026 | 0.134 | -0.021 | -0.027 |
| ACIN1 (UniProt E7EQT4) | 0.049 | -0.033 | 0.123 | -0.052 | 0.028 | -0.017 | -0.052 | 0.094 | -0.03 | -0.002 |
| ANXA2 (UniProt H0YL33) | 0.235 | -0.167 | -0.076 | 0.129 | -0.353 | 0.033 | 0.025 | -0.211 | 0.005 | -0.144 |
| ALG8 (UniProt Q9BVK2) | 0.017 | -0.013 | 0.013 | 0.036 | -0.028 | -0.005 | 0.054 | 0.027 | -0.011 | -0.003 |
